According to article PMC5540273 (PLoS ONE, 2017):

system: WEE1; conditions: concentration: 1 μM, replicates: in singlicate; n = 1
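Further: KINOMEscan kinase panel screen.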

Compound	%Inh [%]
Cl.Cl.c1ccc(-c2cc3ccncc3cc2OC2CCNCC2)cc1 [GSK1122999]	5
Cc1cccc(-c2nc(Nc3ccc4[nH]nnc4c3)c3ccccc3n2)n1 [GW867587]	0
COc1cc2c(Nc3cccc(NC(=O)c4ccccc4)c3)ncnc2cc1OCCCN1CCOCC1 [GSK223810]	0
Nc1nccc2scc(-c3ccc4c(c3)CCN4C(=O)Cc3cc(F)ccc3F)c12 [GSK2587663]	44
COc1ccc(NC(=O)c2ccc(-c3cc(-c4nnc(C)o4)ccc3C)cc2)cc1 [GW595885]	0
FC(F)(F)c1ccc(-c2nn3ncccc3c2-c2ccnc(Nc3cccc(C(F)(F)F)c3)n2)cc1 [GW828205]	5
NC(=O)c1sc(-n2cnc3ccccc32)cc1OCc1ccccc1F [GSK1024306]	7
Cl.O=S(=O)(c1cccc(F)c1)c1ccc(Nc2ncnc3cc(Br)sc23)cc1Cl [GSK306886]	20
CCCc1ccc(S(=O)(=O)NC2CCN(c3ccnc(Nc4ccc(OC)cc4)n3)C2)cc1 (stereo not drawn) [GSK1379737]	12
CCn1c(-c2ccncc2)nc2cnccc21 [SB-735216]	0
O=C(CCO)NCCn1ccc2ncnc(Nc3ccc(Oc4cccc(C(F)(F)F)c4)c(Cl)c3)c21	1
Cl.Fc1ccccc1COc1ccc(Nc2ncnc3ccc(-c4nnc(C(F)(F)F)o4)cc23)cc1Cl [GW424170]	3
Cn1cc(-c2ccc3c(c2)CCN3C(=O)Cc2cccc(C(F)(F)F)c2)c2c(N)ncnc21 [GSK2606414]	0
CNc1nccc(-c2c(-c3ccc(F)cc3)ncn2C2CCN(C)CC2)n1 [SB-222903]	0
Cl.Cn1ccc(-c2cccc(Nc3ccnc4cc(-c5nccs5)ccc34)c2)n1 [GW525701]	11
Fc1ccc(-c2ncn(CCCNCc3ccccc3)c2-c2ccncc2)cc1	0
C[C@@H]1CCN(C(=O)CO)C[C@@H]1N(C)c1ncnc2[nH]ccc12	0
CC(C)(C)c1ccc(-n2cnc3c(N)ncnc32)cc1 [SKF-97263]	0
COc1ccc(-c2oc3ncnc(N)c3c2-c2ccc(OC)cc2)cc1 [SB-589132]	33
FC(F)(F)c1cc(Nc2nccc(-c3c(-c4ccc(Cl)cc4)nn4ncccc34)n2)ccc1Cl [GW829351]	9
O=C(Nc1ccccc1F)NC1CCN(c2ccnc(Nc3ccc(F)cc3)n2)C1 (stereo not drawn) [GSK1379722]	9
O=C(NCCCN1CCCC1=O)c1cnc(NCc2cc(Cl)ccc2Cl)nc1NC1CCNCC1	0
Cl.c1ccc(Cn2ncc3cc(Nc4ncnc5ccccc45)ccc32)cc1 [GW273749]	10
Fc1cccc(COc2ccc(Nc3ncnc4sc(-c5ccc[nH]5)cc34)cc2Cl)c1 [GW707818]	6

system: WEE2; conditions: concentration: 1 μM, replicates: in singlicate; n = 1

Compound	%Inh [%]
Clc1ccc(-c2cc(-c3c[nH]nc3-c3ccccn3)ccn2)cc1 [GW681251]	0
Fc1ccc(Nc2nccc(-c3c(-c4ccc(Cl)cc4)nn4ncccc34)n2)cc1F [GW829058]	2
CS(=O)(=O)CCNCc1ccc(-c2ccc3ncnc(Nc4ccc(OCc5ccccc5)c(Cl)c4)c3c2)o1.Cl [GW574783]	19
CN1c2ccc(-c3ccc(C(=O)NCCO)cc3)cc2-c2[nH]ncc2S1(=O)=O	1
CCc1nc(-c2cccc(N(C)S(=O)(=O)c3ccccc3)c2)c(-c2ccnc(Nc3ccc(N4CCN(C(C)=O)CC4)nc3)n2)s1 [GSK1645895]	0
Oc1ccc2ncnc(Nc3ccc(OCc4ccccc4)cc3)c2c1 [GI262866]	0
Cc1ccc(NC(=O)c2cccc(C#N)c2)cc1-c1ccc(C(=O)Nc2ccncc2)cc1 [GSK1398463]	0
CC(C)(C)OC(=O)NC1CCCN(c2cc(-c3ccc4c(N)n[nH]c4c3)nc(N)n2)C1 (stereo not drawn) [GSK2286096]	0
COc1ccc(Nc2nccc(N3CCC(NC(=O)Nc4ccc5c(c4)OCO5)C3)n2)cc1 (stereo not drawn) [GSK1379745]	14
COc1ccc(NC(=O)Nc2ccc(C)c(-c3ccc(C(=O)Nc4ccncc4)cc3)c2)cc1 [GSK1398475]	11
Cn1ccc2ncnc(Oc3ccc(NC(=O)Nc4cccnc4)c(Cl)c3)c21	28
Fc1cccc(COc2ccc(Nc3ncnc4cc[nH]c34)cc2Cl)c1	4
Cl.Cl.c1ccc(-c2cc3ccncc3cc2OC2CCNCC2)cc1 [GSK1122999]	11
Cc1cccc(-c2nc(Nc3ccc4[nH]nnc4c3)c3ccccc3n2)n1 [GW867587]	0
COc1cc2c(Nc3cccc(NC(=O)c4ccccc4)c3)ncnc2cc1OCCCN1CCOCC1 [GSK223810]	40
Nc1nccc2scc(-c3ccc4c(c3)CCN4C(=O)Cc3cc(F)ccc3F)c12 [GSK2587663]	0
COc1ccc(NC(=O)c2ccc(-c3cc(-c4nnc(C)o4)ccc3C)cc2)cc1 [GW595885]	2
FC(F)(F)c1ccc(-c2nn3ncccc3c2-c2ccnc(Nc3cccc(C(F)(F)F)c3)n2)cc1 [GW828205]	11

Compound	%Inh [%]
NC(=O)c1sc(-n2cnc3ccccc32)cc1OCc1ccccc1F [GSK1024306]	0
Cl.O=S(=O)(c1cccc(F)c1)c1ccc(Nc2ncnc3cc(Br)sc23)cc1Cl [GSK306886]	9
CCCc1ccc(S(=O)(=O)NC2CCN(c3ccnc(Nc4ccc(OC)cc4)n3)C2)cc1 (stereo not drawn) [GSK1379737]	0
CCn1c(-c2ccncc2)nc2cnccc21 [SB-735216]	1
O=C(CCO)NCCn1ccc2ncnc(Nc3ccc(Oc4cccc(C(F)(F)F)c4)c(Cl)c3)c21	0
Cl.Fc1ccccc1COc1ccc(Nc2ncnc3ccc(-c4nnc(C(F)(F)F)o4)cc23)cc1Cl [GW424170]	5
Cn1cc(-c2ccc3c(c2)CCN3C(=O)Cc2cccc(C(F)(F)F)c2)c2c(N)ncnc21 [GSK2606414]	19
CNc1nccc(-c2c(-c3ccc(F)cc3)ncn2C2CCN(C)CC2)n1 [SB-222903]	0
Cl.Cn1ccc(-c2cccc(Nc3ccnc4cc(-c5nccs5)ccc34)c2)n1 [GW525701]	0
Fc1ccc(-c2ncn(CCCNCc3ccccc3)c2-c2ccncc2)cc1	4
C[C@@H]1CCN(C(=O)CO)C[C@@H]1N(C)c1ncnc2[nH]ccc12	0
CC(C)(C)c1ccc(-n2cnc3c(N)ncnc32)cc1 [SKF-97263]	2
COc1ccc(-c2oc3ncnc(N)c3c2-c2ccc(OC)cc2)cc1 [SB-589132]	0
FC(F)(F)c1cc(Nc2nccc(-c3c(-c4ccc(Cl)cc4)nn4ncccc34)n2)ccc1Cl [GW829351]	0
O=C(Nc1ccccc1F)NC1CCN(c2ccnc(Nc3ccc(F)cc3)n2)C1 (stereo not drawn) [GSK1379722]	0
O=C(NCCCN1CCCC1=O)c1cnc(NCc2cc(Cl)ccc2Cl)nc1NC1CCNCC1	0
Cl.c1ccc(Cn2ncc3cc(Nc4ncnc5ccccc45)ccc32)cc1 [GW273749]	3
Fc1cccc(COc2ccc(Nc3ncnc4sc(-c5ccc[nH]5)cc34)cc2Cl)c1 [GW707818]	0
